Measurements taken from PubChem BioAssay.
Values joined by “and” are separate entries in the source; they are usually repeats but may differ in a detail not shown here. Identical values can stand only once. Active and inactive are the calls of the source.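 How the source made its calls, unless noted: active means thallium flux through the channel raised or lowered by more than 3 SD from vehicle-only wells, actives on both sides; inactive means the rest.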

Key:
F380Y = test: modulators of BK channel variants, profiling panel, selectivity assay, cell-based, U2OS BacMam, thallium flux, beta subunits (AID 1259406); conditions: at 30 µM;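 further: initial slope of Thallos dye fluorescence rise after thallium is added; log ratio against the mean of 0.3% DMSO vehicle wells on the same plate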
F380Y/beta1 = test: as above; conditions: at 30 µM
F380Y/beta2Delta = test: as above; conditions: at 30 µM
F380Y/beta4 = test: as above; conditions: at 30 µM
[1] = target: Calcium-activated potassium channel subunit alpha-1 (Homo sapiens) + Leucine-rich repeat-containing protein 26 (Homo sapiens) (UniProt Q12791+Q2I0M4); test: as above; conditions: F380Y/Slo1WT/gamma1, at 30 µM
R275C = test: as above; conditions: at 30 µM
R275C/beta1 = test: as above; conditions: at 30 µM
R275C/beta2Delta = test: as above; conditions: at 30 µM
R275C/beta4 = test: as above; conditions: at 30 µM
R275C/Slo1WT/beta2 = test: as above; conditions: at 30 µM
[2] = UWB1.289 ovarian carcinoma cell growth inhibition, synergistic combos for chromothripsis tumors, BGB or cisplatin combos (AID 1671456; in the data active means inhibition above about 80%;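 further: cells exposed to compound for four days; 0% = vehicle DMSO and 100% = killing by high DMSO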); conditions: UWB1.289 ovarian carcinoma cells, stronger effect = higher value
[3] = LFS_MB_2R medulloblastoma cell growth inhibition, synergistic combos for chromothripsis tumors, cisplatin combos (AID 1671457; in the data active means inhibition above about 80%;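 further: cells exposed to compound for four days before readout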); conditions: LFS_MB_2R medulloblastoma cells, stronger effect = higher value
[4] = MDA-MB-436 breast carcinoma cell growth inhibition, synergistic combos for chromothripsis tumors, BGB or cisplatin combos (AID 1671458; call rule not given here;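 further: cells exposed for 96 hours; 0% = vehicle DMSO and 100% = killing by high DMSO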); conditions: MDA-MB-436 breast carcinoma growth inhibition, drug combinations, stronger effect = higher value
[5] = UWB1.289_BRCA1 ovarian cancer growth, cell-based, BGB or cisplatin combinations (AID 1671459; in the data active means inhibition above about 80%); conditions: UWB1.289 BRCA1 ovarian carcinoma, drug combinations, stronger effect = higher value
[6] = human astrocyte viability loss, single and combined drugs, cytotoxicity control for chromothriptic childhood tumor combination screen, cell-based, BGB or cisplatin IC20 combos (AID 1671460; in the data active means inhibition above about 80%;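 further: cells exposed to compounds for 96 hours before viability readout; 0% = vehicle and 100% = killing control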); conditions: Human astrocytes, drug combinations, stronger effect = higher value
[7] = growth inhibition of BT084 medulloblastoma cells, cell-based, ICGC_MB145, cisplatin and BGB IC40 combos (AID 1671461; in the data active means inhibition above about 80%;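 further: cells exposed to drugs for 96 hours; 0% = vehicle DMSO and 100% = high DMSO full killing control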); conditions: drug combinations, stronger effect = higher value
[8] = growth inhibition of RCMB18 medulloblastoma cells, cell-based, cisplatin and BGB IC40 combos (AID 1671462; in the data active means inhibition above about 80%;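 further: cells exposed to compound for four days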); conditions: stronger effect = higher value
[9] = growth inhibition of CRL1545 osteosarcoma cells, cell-based, cisplatin and BGB IC20 combos (AID 1671464; in the data active means inhibition above about 80%;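 further: cells exposed to compound for 96 hours before readout; 0% = vehicle DMSO and 100% = high DMSO killing control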); conditions: stronger effect = higher value
[10] = measured here: combination with cisplatin, at 0.5 µM

Sequence of Calcium-activated potassium channel subunit alpha-1 (Homo sapiens) + Leucine-rich repeat-containing protein 26 (Homo sapiens) (Q2I0M4 whole entry, looked up, one chain of several): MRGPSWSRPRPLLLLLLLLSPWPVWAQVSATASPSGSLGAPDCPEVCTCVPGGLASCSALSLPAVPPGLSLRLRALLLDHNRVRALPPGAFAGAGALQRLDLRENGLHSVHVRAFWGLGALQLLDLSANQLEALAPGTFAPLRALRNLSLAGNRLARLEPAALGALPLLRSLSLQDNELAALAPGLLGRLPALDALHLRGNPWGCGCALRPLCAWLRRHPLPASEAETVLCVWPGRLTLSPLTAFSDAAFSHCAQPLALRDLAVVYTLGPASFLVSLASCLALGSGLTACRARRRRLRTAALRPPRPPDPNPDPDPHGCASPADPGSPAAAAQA

With `Clc1ccc2nsnc2c1NC1=NCCN1` the log fold change Tl+ flux (F380Y) was -0.038 (inactive), the log fold change Tl+ flux (F380Y/beta1) was -0.0369 (inactive) and the log fold change Tl+ flux (F380Y/beta2Delta) was -0.0575 (inactive). The log fold change Tl+ flux (F380Y/beta4) was -0.0136 (inactive), the log fold change Tl+ flux [1] was 0.00637 (inactive) and the log fold change Tl+ flux (R275C) was 0.0392 (inactive). For the same compound, the log fold change Tl+ flux (R275C/beta1) was 0.0375 (inactive), the log fold change Tl+ flux (R275C/beta2Delta) was -0.063 (inactive) and the log fold change Tl+ flux (R275C/beta4) was 0.0661 (inactive). For the same compound, the log fold change Tl+ flux (R275C/Slo1WT/beta2) was 0.00517 (inactive).
With `Cn1nnc2c(C(N)=O)ncn2c1=O` the inhibition ([2]; at 0.5 µM) was 10.5% (inactive) and 0.13% (inactive), the inhibition ([2]; measured here: inhibition with BGB combination, at 0.05 µM) was 4.75% and -18.9% and the inhibition ([2]; measured here: inhibition with cisplatin combination, at 0.05 µM) was 25.6% and -6.43%. For the same compound, the inhibition ([3]; at 0.5 µM) was 7.22% (inactive) and -24.1% (inactive), the inhibition [3, 10] was 1.03% and -18.7% and the inhibition ([3]; measured here: combination with cisplatin, at 5 µM) was 8.16% and -14%. The inhibition ([4]; at 0.5 µM) was 6.91% (inactive) and -16.3% (inactive), the inhibition ([4]; measured here: BGB combination, at 0.5 µM) was 12.9% and -14.6% and the inhibition ([4]; measured here: BGB combination, at 5 µM) was 4.06% and -13.6%. For the same compound, the inhibition ([4]; measured here: cisplatin combination, at 0.5 µM) was 2.96% and -35.2%, the inhibition ([4]; measured here: cisplatin combination, at 5 µM) was 1.26% and -29.8% and the inhibition ([5]; BGB combination, concentration series, at 5 µM) was 6.41% and 2.63%. The inhibition ([5]; at 0.5 µM) was 6.2% (inactive) and -1.71% (inactive), the inhibition ([5]; cisplatin combination, concentration series, at 5 µM) was -10.8% and 7.27% and the inhibition ([6]; at 0.5 µM) was 14.2% (inactive) and -4.55% (inactive). The inhibition ([6]; measured here: combo with BGB IC20, at 0.5 µM) was 6.32% and -9.95%, the inhibition ([6]; measured here: combo with cisplatin IC20, at 0.5 µM) was 16.8% and -6.6% and the inhibition ([7]; at 0.5 µM) was -1.52% (inactive) and -18.4% (inactive). For the same compound, the inhibition ([7]; cisplatin combination, at 0.5 µM) was -21% and -7.48%, the inhibition ([7]; cisplatin combination, at 5 µM) was 1.38% and -35.6% and the inhibition ([7]; measured here: BGB IC40 combination 0.05 uM, at 0.05 µM) was -9.43% and 0.326%. The inhibition ([7]; single agent, at 5 µM) was 8.38% and -21.4%, the inhibition ([8]; at 0.5 µM) was -3.58% (inactive) and -13.6% (inactive) and the inhibition ([8]; cisplatin combo, at 5 µM) was -29.7% and 13.3%. For the same compound, the inhibition ([8]; measured here: BGB IC40 combination, at 0.05 µM) was 7.57% and -3.63%, the inhibition [8, 10] was -5.87% and -11.2% and the inhibition ([8]; single agent, at 5 µM) was -2.81% and -25.8%. For the same compound, the inhibition ([9]; at 0.5 µM) was -15.1% (inactive) and -33.6% (inactive), the inhibition ([9]; measured here: with BGB IC20 combination, at 0.5 µM) was -16.2% and -3.96% and the inhibition ([9]; measured here: with cisplatin IC20 combination, at 0.5 µM) was -16.4% and -48.4%. For the same compound, the inhibition ([9]; single agent, at 0.05 µM) was -25.4% and 17.1%, the inhibition ([9]; single agent, at 5 µM) was -10.6% and 18.5% and the log fold change Tl+ flux (F380Y) was -0.0478 (inactive). The log fold change Tl+ flux (F380Y/beta1) was -0.022 (inactive), the log fold change Tl+ flux (F380Y/beta2Delta) was -0.0261 (inactive) and the log fold change Tl+ flux (F380Y/beta4) was -0.0309 (inactive). For the same compound, the log fold change Tl+ flux [1] was 0.0144 (inactive), the log fold change Tl+ flux (R275C) was -0.00524 (inactive) and the log fold change Tl+ flux (R275C/beta1) was -0.0169 (inactive). For the same compound, the log fold change Tl+ flux (R275C/beta2Delta) was 0.0357 (inactive), the log fold change Tl+ flux (R275C/beta4) was -0.0137 (inactive) and the log fold change Tl+ flux (R275C/Slo1WT/beta2) was 0.06 (inactive).
